The campaign covered roughly 290,000 compounds. About 370 (0.13%) were called active. This is one part of a sample in which actives are shown more often than they occur. Measured potencies and affinities stand elsewhere. A number with no mark means an inactive call.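 How the source made its calls: active means spots per cell inhibited over 60%, with over 100 cells counted and total cytoplasm intensity under 500,000; inconclusive means wells with under 100 cells, flagged as likely toxic; inactive means the rest.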
Molecular target: G-protein coupled receptor 55 (Homo sapiens) (UniProt Q9Y2T6)
Sequence (Q9Y2T6 whole entry, looked up): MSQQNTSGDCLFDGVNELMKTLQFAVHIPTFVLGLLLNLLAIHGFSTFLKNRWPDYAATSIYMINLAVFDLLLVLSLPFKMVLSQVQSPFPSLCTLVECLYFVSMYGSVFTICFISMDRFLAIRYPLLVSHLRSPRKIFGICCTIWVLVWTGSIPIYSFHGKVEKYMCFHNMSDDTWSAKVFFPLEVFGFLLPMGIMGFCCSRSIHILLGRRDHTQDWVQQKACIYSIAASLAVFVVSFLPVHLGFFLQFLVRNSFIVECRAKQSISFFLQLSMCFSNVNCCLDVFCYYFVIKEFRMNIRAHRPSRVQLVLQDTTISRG
Assay: GPR55 antagonists blocking LPI-driven arrestin recruitment, primary screen, imaging, U2OS, beta-arrestin-GFP, LPI agonist (AID 2013);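 further: U2OS cells stably carrying GPR55 and arrestin-GFP stimulated by 5 µM LPI near EC80; imaged beta-arrestin-GFP aggregate spots per cell after agonist stimulation; plate controls were LPI-stimulated DMSO wells for no effect and DMSO wells without LPI for full effect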
Conditions: U2OS GPR55 beta-arrestin-GFP translocation imaging, LPI antagonism; at 10 µM; hits give high values

Row | Structure (SMILES) | inhibition
1 | Cc1ccccc1NC(=O)CCS(=O)(=O)c1cccc2nonc12 | 2.7%
2 | Clc1ccccc1C(c1ccccc1)(c1ccccc1)n1ccnc1 | 98.7% (active)
3 | COc1ccc(N2CCN(C(=O)NCc3ccc(C)cc3)CC2)cc1 | 1%
4 | Cc1ccc(S(=O)(=O)N2CCN(c3nc(C(C)C)c4c(c3C#N)CC(C)(C)OC4)CC2)cc1 | 2.3%
5 | C/C(=N\Nc1ccc(Cl)c(C(=O)O)c1)c1cccc2ccccc12 | -3.2%
6 | Cc1cc(C(=O)NN)c(C)o1 | 1%
7 | CN(CC(=O)Nc1cccc(F)c1)CC(=O)Nc1ccccc1Oc1ccccc1 | 2.5%
8 | CC(NC(=O)CN1CCCC1)C12CC3CC(CC(C3)C1)C2 (stereo not given) | -3.7%
9 | Nc1nc(C23CC4CC(CC(C4)C2)C3)cs1 | 24.8%
10 | CSc1nc2ccc(S(=O)(=O)N3CCCCC3)cc2s1 | 10.7%
11 | Cc1ccccc1C(=O)NC(=S)NCCC1=CCCCC1 | 1%
12 | O=C(c1cccc(S(=O)(=O)N2CCN(c3ccccc3)CC2)c1)N1CC=C(c2ccccc2)CC1 | 4.3%
13 | CCc1ccc(CN2CCC(n3nccc3NC(=O)c3ccccc3)CC2)o1 | -3.9%
14 | CC(C(=O)Nc1cccnc1)n1cc([N+](=O)[O-])cn1 (stereo not given) | 9.4%
15 | CC(C)=NNc1nc2c(c(=O)[nH]c(=O)n2C)n1CCc1ccccc1 | -4.6%
16 | CCOC(=O)c1cnc2c(c(C)nn2C)c1Oc1ccc(OC)cc1 | 24.7%
17 | CCOC(=O)C1=C(O)C(=O)N(c2ccccc2)C1c1cccc([N+](=O)[O-])c1 (stereo not given) | -3.6%
18 | COC(=O)CSc1nc(NCC(C)C)nc(N2CCOCC2)n1 | -2.9%
19 | COC(=O)c1ccc2c(c1)C(C)(C)C(/C=C/c1ccccc1O)=[N+]2C | 11.5%
20 | COc1ccc(Cc2nnc(-c3ccccc3)o2)cc1 | -5.3%
21 | CCCCC(C(=O)NC1CCCC1)N(C(=O)c1snc(C(N)=O)c1N)c1ccc(OCC)cc1 (stereo not given) | 4.9%
22 | CN1CCN(c2nc(C(N)=O)cc(-c3ccccc3)n2)CC1 | -5.1%
23 | O=C1C(=O)c2ccc(-c3ccccc3)cc2-c2ccccc21 | -5.5%
24 | COc1ccc(NC(=O)CN2CCN(C3c4ccccc4-c4ccccc43)CC2)cc1 | 9.6%
25 | Cc1ccc(-c2n[nH]c(=S)c3ccccc23)cc1 | 10.4%

Row | Structure (SMILES) | inhibition
26 | O=C(NCC1CC1)Nc1ccc(Cl)cc1 | 10.7%
27 | O=C(Cn1ncn2c(cc3ccccc32)c1=O)NCCc1cccs1 | -4.4%
28 | COc1ccc(C2c3sc(=O)[nH]c3SC3C4CCC(C4)C23)cc1 (stereo not given) | 39.7%
29 | O=[N+]([O-])c1ccc(N/N=C2\CC3CC=CC23)cc1 (stereo not given) | -7.7%
30 | O=C(c1csc2ccccc12)n1cccn1 | -12.1%
31 | Cc1ccc(OCc2cn3cccnc3n2)cc1 | 12.3%
32 | O=C1CC(SC(=Nc2ccccc2)Nc2ccccc2)C(=O)N1c1ccc(Cl)c(Cl)c1 (stereo not given) | 72.2% (active)
33 | CCOC(=O)c1sc(NC(=O)CSc2ncn(-c3ccccc3)n2)nc1C | 14.4%
34 | C=CCN(C(=O)CNC(=O)c1ccco1)C(C(=O)NC1CCCCC1)c1ccc(F)cc1 (stereo not given) | 73.3% (active)
35 | C=CCn1c(SCC(=O)Nc2ccc(F)cc2F)nc2c([nH]c3ccccc32)c1=O | -3.4%
36 | CCCC(=O)N(C1CC(C)C(C#N)(C#N)C1(C#N)C#N)N(C)C (stereo not given) | 98.9% (active)
37 | COC(=O)c1c(NC(NC(C)=O)C(Cl)(Cl)Cl)sc2c1CCCC2 (stereo not given) | 13.5%
38 | COc1ccc(N2C(=O)CSC23C(=O)N2c4c(cccc43)C(C)=CC2(C)C)cc1 (stereo not given) | -6.8%
39 | CCc1nc(C)cn1S(=O)(=O)c1ccc(Cl)c(Cl)c1Cl | 18.7%
40 | COc1ccc(N2CCN(S(=O)(=O)c3ccc(Cl)s3)CC2)cc1 | -2%
41 | Cc1ccc(C)c(N2CCN(C(=O)Cn3ncc4c([nH]c5ccc(C)cc54)c3=O)CC2)c1 | 0.4%
42 | CC(=O)N1CCN(c2ccc(NC(=O)c3ccc(F)cc3)cc2)CC1 | 4.7%
43 | Cn1nc(-c2ccccn2)nc2c(=O)n(C)c(=O)nc1-2 | 45.9%
44 | COc1ccc(Br)cc1/C=N/Nc1cccc(C(=O)O)c1 | 1%
45 | CSc1ncc(Cl)c(C(=O)Nc2ccc(S(=O)(=O)N3CCOCC3)cc2)n1 | 29.9%
46 | N#C/C(=C\c1ccc(N2CCOCC2)o1)C(=O)N1CCOCC1 | 100% (active)
47 | O=C(CSc1nc2ccccc2s1)N1CCCCC1 | 7.6%
48 | CNS(=O)(=O)c1ccc(Oc2ccc(S(=O)(=O)NC)cc2)cc1 | 19%
49 | COc1ccc(CNS(=O)(=O)c2ccc3c(c2)CCN3C(=O)C2CC2)cc1 | 5.8%
50 | COc1ccc(-c2nnn(CC(=O)NCCc3ccc(OC)c(OC)c3)n2)cc1 | -2.6%

Row | Structure (SMILES) | inhibition
51 | CC(Nc1c([N+](=O)[O-])c(=O)oc2ccccc12)C(Cl)c1ccccc1 (stereo not given) | 22%
52 | Cc1cc(C(=O)NCC(=O)O)c(C)o1 | 2.3%
53 | CC(=O)N1CCOc2ccc(S(=O)(=O)Nc3ccc(Cl)cn3)cc21 | -3.3%
54 | Clc1cccc(-c2cc3nc4c(c(N5CCOCC5)n3n2)CCCC4)c1 | -8.9%
55 | CCCCn1c(NC(=O)c2ccccc2)c(C#N)c2nc3ccccc3nc21 | -12.6%
56 | COc1cccc(C2CC(c3cccc(NS(C)(=O)=O)c3)=NN2C(=O)c2ccccc2)c1OC (stereo not given) | 10.9%
57 | CC(=O)O[C@@H]1[C@H]2[C@@H](C[C@@H](C)[C@@H]3C=CC(=O)[C@@]13C)OC(=O)[C@@H]2C | -2%
58 | CC(NC(=O)/C(C#N)=C/c1ccc([N+](=O)[O-])o1)c1ccccc1 (stereo not given) | 4.1%
59 | Cc1csc(NC(=O)c2cccc(S(=O)(=O)N3CCN(C)CC3)c2)n1 | 5%
60 | CCCCS(=O)(=O)Nc1ccc(Cc2ccncc2)cc1 | 14.3%
61 | COc1cc(/C=C(/NC(=O)c2ccccc2)C(=O)N2CCOCC2)c([N+](=O)[O-])cc1OC | 13.2%
62 | Cc1cc(NC(=O)c2ccc([N+](=O)[O-])cc2)n(CCC#N)n1 | 4.7%
63 | CC(=O)Oc1ccc(C(=O)Cc2ccccn2)c(O)c1 | 1%
64 | COc1ccc(-c2ccc(-c3nnc(Cc4ccc(OC)c(OC)c4)o3)cc2)cc1 | -4.2%
65 | CC(=O)O[C@@H]1[C@H]2[C@@H](C[C@@H](C)[C@@H]3CCC(=O)[C@@]13C)OC(=O)[C@@H]2C | 6.6%
66 | CCOC(=O)c1cc2c(=O)n3cccc(C)c3nc2n(Cc2ccccc2Cl)c1=N | 85.6% (active)
67 | COC(=O)c1ccc(N(CC(=O)NC2CCCCC2)C(=O)CNC(=O)c2ccco2)cc1 | -3.6%
68 | CCC(C)c1ccc(S(=O)(=O)N2CCN(S(=O)(=O)c3ccc(NC(C)=O)cc3)CC2)cc1 (stereo not given) | 6.4%
69 | CCC(=O)N1CCc2cc(Br)cc(S(=O)(=O)NCCN3CCCCC3CC)c21 (stereo not given) | 5.4%
70 | N#CCC(=O)Nc1ccc(C(=O)OCC(=O)Nc2ccccc2-c2ccccc2)cc1 | 6.7%
71 | CCS(=O)(=O)c1ccc(-c2csc(-c3ccccc3)n2)c(Cl)c1Cl | 31.4%
72 | Cc1ccc(OCC(=O)N/N=C/C=C/c2ccco2)cc1C | -3.3%
73 | CCOC(=O)c1c(-c2ccccc2)oc2ccc(O)c(CN3CCOCC3)c12 | 34.5%
74 | O=C(NCc1cccnc1)C(=O)Nc1ccc([N+](=O)[O-])cc1 | -2.9%
75 | Cc1cc(C)nc(Nc2n[nH]c(-c3ccccc3Cl)n2)n1 | 0.2%

Row | Structure (SMILES) | inhibition
76 | Cc1cc(C)nc(NNC(=O)NC2CCCCC2)n1 | -10.6%
77 | Nc1ccc(C2(c3ccc(N)cc3)OC(=O)c3ccccc32)cc1 | 4%
78 | CC(NC(=O)CCc1nnc(CCCc2ccccc2)o1)c1ccccc1 (stereo not given) | -2.7%
79 | N=c1n(CC(=O)c2cccc([N+](=O)[O-])c2)c2ccccc2n1Cc1ccccc1 | 28.3%
80 | O=C1c2ccccc2C(=O)N1Cc1cc(-c2ccccc2)no1 | -7.7%
81 | CCCc1ccc(Oc2cn[nH]c2-c2ccc(O)c(C)c2O)cc1 | 20.9%
82 | O=C(O)Cc1cc(I)c(Oc2ccc(O)c(I)c2)c(I)c1 | 6.9%
83 | COc1ccc2[nH]c3c(=O)n(/N=C/c4ccc(OC)c(CN5CCCC5)c4)c(C)nc3c2c1 | 11.7%
84 | CCN(C(=O)CC(C)C)c1nnc(Cn2nnc3ccccc32)s1 | 6.1%
85 | O=C(Nc1ccnn1C1CCN(Cc2cc3ccccc3[nH]2)CC1)C1CCOC1 (stereo not given) | 1.9%
86 | COc1ccc2cc(C(=O)CS(=O)(=O)c3ccccc3)c(=O)oc2c1 | -4.7%
87 | CC(C)Nc1nc(Cl)nc(NCCOc2ccccc2)n1 | 1.4%
88 | O=C(O)CC/C(=N\NC(=O)CNC(=O)/C=C/c1ccccc1)c1ccccc1 | 2.6%
89 | O=C(NCc1ccco1)C(=O)NCC1OCCN1C(=O)c1ccc(Cl)cc1 (stereo not given) | 2.4%
90 | CCOC(=O)C(C)(C)N(Cc1ccc(Cl)cc1)S(=O)(=O)c1ccc(Cl)c([N+](=O)[O-])c1 | 44.2%
91 | Cc1ccc(N2C(=O)C3CCCN3C2=S)cc1C (stereo not given) | 3.3%
92 | N#Cc1c(/N=C/c2ccccc2)oc(-c2ccccc2)c1-c1ccccc1 | -11.7%
93 | N=c1c2c(-c3ccccc3)c(-c3ccccc3)n(Cc3ccco3)c2ncn1CCO | 58.3%
94 | O=C(CSc1nc2ccccc2o1)Nc1ccccc1N1CCOCC1 | -2.4%
95 | CC1=CC(c2ccc(Cl)cc2)n2nc(NC(=O)c3ccccc3)nc2N1 (stereo not given) | 5.1%
96 | Cn1cc([C@@H]2C[C@H]3CN(C4CCCC4)C(=O)[C@]34CCCN24)c(-c2ccccc2)n1 | -0.1%
97 | COc1ccc(C(=O)N(CCCO)C(C)C(=O)NC2CCCCC2)cc1OC (stereo not given) | -11.9%
98 | CC(C)c1ccc(C2CC(=O)c3cnc(NC(=O)c4ccco4)nc3C2)cc1 (stereo not given) | 6.3%
99 | Cc1ccc(OCC(=O)N2c3ccccc3NC(=O)C2(C)C)c([N+](=O)[O-])n1 | 6.9%
100 | CCN1C(=S)N[C@@H](c2cccc(F)c2)C(C(=O)OC)=C1C | 4.1%

Source: PubChem BioAssay AID2013 (Sanford-Burnham Center for Chemical Genomics, 2009)
